Test system: Vero E6 infected with SARS-CoV-2
Assay: inhibition of SARS-CoV-2 cytopathic effect; higher = more antiviral protection, active = above 15
Conditions: 48 h

Measured: inhibition of SARS-CoV-2 cytopathic effect

CN1CCC(=C2c3ccccc3CC(=O)c3sccc32)CC1 [ketotifen]
inactive: 1 nM 1.19% | 8.33 nM 4.8% | 100 nM 2.53% | 833.33 nM 1.27% | 10000 nM -3.64%

CCNC(=O)C#Cc1ccc2c(C(=Nc3ccc(CN(C)C)cc3)c3ccccc3)c(O)[nH]c2c1
inactive: 1 nM 0.51% | 8.33 nM -0.81% | 100 nM -4.45% | 833.33 nM -15.2% | 10000 nM -20.6%

C[C@]12COC(=O)C[C@@H]1CC[C@@H]1[C@@H]2CC[C@@]2(C)[C@H]1CC[C@]2(C)O [Oxandrolone]
inactive: 1 nM 1.55% | 8.33 nM 0.57% | 100 nM -0.27% | 833.33 nM -0.56% | 10000 nM 0.44%

Oc1cccc(-c2c3nc(c(-c4cccc(O)c4)c4ccc([nH]4)c(-c4cccc(O)c4)c4nc(c(-c5cccc(O)c5)c5ccc2[nH]5)CC4)C=C3)c1 [temoporfin]
inactive: 1 nM -0.78% | 8.33 nM 3.96% | 100 nM -0.62% | 833.33 nM -2.48% | 10000 nM -5.99%

Cc1ccccc1CN1C(=O)C2=C(CCN(Cc3ccccc3)C2)N2CCN=C12
inactive: 1 nM 0.63% | 8.33 nM 0.83% | 100 nM 0.4% | 833.33 nM 3.83% | 10000 nM 0.84%

Cc1ccc(S(N)(=O)=O)cc1 [para-toluenesulfonamide]
inactive: 1 nM 3.73% | 8.33 nM 1.88% | 100 nM 1.14% | 833.33 nM 0.12% | 10000 nM -5.38%

CONC(=N)c1ccc(-c2ccc(-c3ccc(C(=N)NOC)cc3)o2)cc1 [pafuramidine]
inactive: 1 nM -0.94% | 8.33 nM 1.16% | 100 nM -0.24% | 833.33 nM 0.72% | 10000 nM 2.7%

CCNC1=Nc2ccc(Cl)cc2C(C)(c2ccccc2)O1 (stereo not given) [etifoxine]
inactive: 1 nM 2.81% | 8.33 nM 2.31% | 100 nM 0.13% | 833.33 nM 2.41% | 10000 nM -2.7%

CC(=O)N1N=C(c2ccc(N)cc2)c2cc3c(cc2C[C@H]1C)OCO3 [talampanel]
inactive: 1 nM -0.4% | 8.33 nM 0.84% | 100 nM 0.91% | 833.33 nM 1.19% | 10000 nM 1.16%

O=C(O)[C@@H]1C[C@@H](C2CCCCC2)CN1C(=O)CP(=O)(O)CCCCc1ccccc1 [fosinoprilat]
inactive: 1 nM -0.23% | 8.33 nM -5.78% | 100 nM -5.83% | 833.33 nM 0.83% | 10000 nM 6.8%

C[C@H]1C[C@@H]2[C@H]([C@@H](O)C[C@@]3(C)[C@H]2CC[C@]3(O)C(=O)CO)[C@@]2(C)C=CC(=O)C=C12 [methylprednisolone]
inactive: 1 nM 0.61% | 8.33 nM 3.49% | 100 nM -1.8% | 833.33 nM 0.94% | 10000 nM 0.36%

O=C1NC(=O)/C(=C/c2ccc(-c3ccc(F)cc3O)o2)S1
inactive: 1 nM -0.52% | 8.33 nM -0.98% | 100 nM -0.46% | 833.33 nM -1.39% | 10000 nM -0.94%

COc1ccc(S(=O)(=O)N2CCCN(S(=O)(=O)c3ccc(OC)c(OC)c3)CC2)cc1OC
inactive: 1 nM -2.26% | 8.33 nM -1.47% | 100 nM -0.96% | 833.33 nM -5.53% | 10000 nM 6.2%

CC1(C)CCC(C)(C)c2cc(Cn3cccn3)c(/C=C/c3ccc(C(=O)O)cc3)cc21 [palovarotene]
inactive: 1 nM 3.77% | 8.33 nM 1.22% | 100 nM 1.2% | 833.33 nM 0.58% | 10000 nM 2.48%

NCCc1ccc(O)c(O)c1 [dopamine]
inactive: 1 nM -0.56% | 8.33 nM 0.74% | 100 nM -0.35% | 833.33 nM 0.38% | 10000 nM 0.14%

Cc1cc(-c2ccc(CC(=O)Nc3ccc(-c4cccnc4)cc3)cc2)ccn1
inactive: 1 nM -2.73% | 8.33 nM -2.58% | 100 nM -2.93% | 833.33 nM 4.57% | 10000 nM 7.2%

CN(CCOc1ccc(C[C@H](Nc2ccccc2C(=O)c2ccccc2)C(=O)O)cc1)c1ccccn1
inactive: 1 nM 2.1% | 8.33 nM 2.86% | 100 nM 0.52% | 833.33 nM 0.58% | 10000 nM -1.74%

O=C(Nc1ccc(F)cc1)N1CCc2ccccc2[C@@H]1c1ccc(C(F)(F)F)cc1
inactive: 1 nM 0.09% | 8.33 nM -1.41% | 100 nM -0.59% | 833.33 nM -1.97% | 10000 nM -1.53%

NC(=O)N1C(=O)/C(=C(\O)c2cccs2)c2cc(Cl)ccc21 [tenidap]
inactive: 1 nM 1.19% | 8.33 nM 1.1% | 100 nM 0.33% | 833.33 nM 1.99% | 10000 nM -5.52%

CC(C)(C)NCC(O)c1cc(Br)no1 (stereo not given) [broxaterol]
inactive: 1 nM -1.51% | 8.33 nM -0.09% | 100 nM -1.23% | 833.33 nM -0.44% | 10000 nM -2.74%

CS(=O)(=O)c1ccc(-c2cn3ccccc3n2)cc1 [zolimidine]
inactive: 1 nM -3.68% | 8.33 nM 0.55% | 100 nM 3.07% | 833.33 nM -5.22% | 10000 nM -2.8%

CCCNC(=O)Nc1ccc(Oc2ncnc3cc(OC)c(OC)cc23)cc1Cl
inactive: 1 nM 0.58% | 8.33 nM 0.62% | 100 nM 1.2% | 833.33 nM 0.47% | 10000 nM -2.74%

CC[C@H]1OC(=O)[C@H](C)C(=O)[C@H](C)[C@@H](O[C@@H]2O[C@H](C)C[C@H](N(C)C)[C@H]2O)[C@](C)(OC)C[C@@H](C)C(=O)[C@H](C)[C@H]2N(CCCCn3cnc(-c4cccnc4)c3)C(=O)O[C@]12C [telithromycin]
inactive: 1 nM -2.13% | 8.33 nM -0.46% | 100 nM -1.7% | 833.33 nM 0.65% | 10000 nM -0.07%

Cn1cc(-c2ccc(F)c(C(F)(F)F)c2)nc1C1CCN(c2ncnc3[nH]ncc23)CC1
inactive: 1 nM 0.45% | 8.33 nM -0.64% | 100 nM -1.2% | 833.33 nM -2.86% | 10000 nM -3.92%

COC(=O)[C@H](NC(=O)c1cc(-c2ccccc2)nc2ccccc12)c1ccccc1
inactive: 1 nM 2.67% | 8.33 nM 2.5% | 100 nM 0.38% | 833.33 nM 0.39% | 10000 nM 1.12%

CN(C)CCC=C1c2ccccc2C=Cc2ccccc21 [cyclobenzaprine]
inactive: 1 nM 0.3% | 8.33 nM 6.56% | 100 nM 3.92% | 833.33 nM -1.83% | 10000 nM -6.67%

CN1CC(=O)NC1=N [creatinine]
inactive: 1 nM 1.26% | 8.33 nM 1.05% | 100 nM -2.37% | 833.33 nM 1.18% | 10000 nM -1.05%

CCCC[P+](CCCC)(CCCC)Cc1ccc(NC(=O)[C@H](Cc2ccc3ccccc3c2)N/C(=N/C2CCCCC2)NC2CCCCC2)cc1
inactive: 1 nM -1.29% | 8.33 nM -0.27% | 100 nM -4.22% | 833.33 nM -4.62% | 10000 nM -2.72%

O=S(=O)(c1cccc2cnccc12)N1CCCNCC1 [fasudil]
inactive: 1 nM -2.19% | 8.33 nM -3.05% | 100 nM -2.08% | 833.33 nM -2.42% | 10000 nM -5.91%

C1CCN2C[C@@H]3C[C@@H](CN4CCCC[C@@H]34)[C@H]2C1 [sparteine-sulfate]
inactive: 1 nM 0.15% | 8.33 nM 4.17% | 100 nM 3.05% | 833.33 nM 1.05% | 10000 nM -2.55%

O=C(Oc1ccccc1)c1ccccc1O [phenyl-salicylate]
inactive: 1 nM -7.58% | 8.33 nM -2.22% | 100 nM -0.85% | 833.33 nM 3.43% | 10000 nM 5.08%

CCc1cc(C(N)=S)ccn1 [ethionamide]
inactive: 1 nM -1.54% | 8.33 nM 0.54% | 100 nM -0.38% | 833.33 nM -1.73% | 10000 nM 2.79%

CC1Sc2c(C(=O)O)c(=O)c3cc(F)c(N4CCNCC4)cc3n21 (stereo not given) [ulifloxacin]
inactive: 1 nM -1.7% | 8.33 nM -1.36% | 100 nM -3.62% | 833.33 nM 1.61% | 10000 nM -0.79%

COc1cc([C@@H]2c3cc4c(cc3[C@@H](O[C@@H]3O[C@@H]5CO[C@@H](C)O[C@H]5[C@H](O)[C@H]3O)[C@H]3COC(=O)[C@H]23)OCO4)cc(OC)c1O [etoposide]
inactive: 1 nM 6.79% | 8.33 nM -0.79% | 100 nM -0.58% | 833.33 nM -2.82% | 10000 nM 4.17%

CNC1CCCN(c2c(F)cc3c(=O)c(C(=O)O)cn(C4CC4)c3c2OC)C1 (stereo not given) [balofloxacin]
inactive: 1 nM -2.96% | 8.33 nM 0.66% | 100 nM 1.91% | 833.33 nM 1.72% | 10000 nM 2.43%

CCn1c(=O)[nH]c2cc(Cl)c(Cl)cc21
inactive: 1 nM 0.36% | 8.33 nM 1.8% | 100 nM 0.73% | 833.33 nM -2.68% | 10000 nM -2.08%

CC1(C)Oc2ccc(C#N)cc2[C@H](N(Cc2ncc[nH]2)c2ccc(Cl)cc2)[C@H]1O
inactive: 1 nM 0.45% | 8.33 nM -1.34% | 100 nM 1.85% | 833.33 nM 2.7% | 10000 nM -1.77%

CC(C)(Sc1cc(C(C)(C)C)c(O)c(C(C)(C)C)c1)Sc1cc(C(C)(C)C)c(O)c(C(C)(C)C)c1 [probucol]
inactive: 1 nM -0.06% | 8.33 nM 2.66% | 100 nM 0.1% | 833.33 nM -0.2% | 10000 nM 1.98%

Cc1ccc2c(Br)cc(Br)c(OC(=O)c3ccccc3)c2n1 [broxaldine]
inactive: 1 nM 0.35% | 8.33 nM 0.53% | 100 nM 4.07% | 833.33 nM 5.01% | 10000 nM 11.5%
